Values joined by “and” are separate entries in the source; they are usually repeats but may differ in a detail not shown here. Identical values can stand only once. A number with no mark means an inactive call. Results filed as inconclusive are left out. Where a call stands in place of a potency, no number is given. Active and inactive are the calls of the source. Unless noted, calls follow the shape of the dose curve; as a rule, active = well fitted curve in the direction sought with a large enough effect in the repeat runs; inconclusive = weak or mixed curves; inactive = no such curve, though single readings can be large; an effect the other way counts as inactive or inconclusive.
How the values were obtained:
[1] = qHTS assay for small molecule agonists of the p53 signaling pathway (AID 651631; calls by dose curve; also: nearly all actives have a fitted effect of over 15% in size; also: potency is read from the fitted curve at half-maximal effect)
Summary of the method: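 Beta-lactamase reporter activity under p53 response elements was quantified in HCT-116 cells by FRET fluorescence, following 16 h incubation with test compounds at 37 °C and 2 h substrate development at room temperature.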

[2] = qHTS assay for small molecules that induce genotoxicity in human embryonic kidney cells expressing luciferase-tagged ATAD5 (AID 651632); also: nearly all actives have a fitted effect of over 15% in size
Summary of the method: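 A rise in luciferase signal from ATAD5-tagged HEK293T cells marks genetic stress. Cells were exposed to compounds for 16 hr at 37C, 5% CO2, then luciferase was quantified after a 30 min room-temperature incubation with Amplite.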

[3] = qHTS assay for small molecule agonists of the p53 signaling pathway - cell viability (AID 651633; calls by dose curve;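 also: p53RE-bla HCT reporter cells with a stable beta-lactamase p53 reporter; series mostly up to about 83 µM; nearly all actives have a fitted effect of over 30% in size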)
Summary of the method: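 p53RE-bla cells were treated with compound for 16 hours at 37 C. Cytotoxicity was then measured as CellTiter-Glo luminescence after 30 min at room temperature.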

[4] = qHTS assay for small molecules that induce genotoxicity in human embryonic kidney cells expressing luciferase-tagged ATAD5 - cell viability (AID 651634; calls by dose curve; also: nearly all actives have a fitted effect of over 25% in size)
Summary of the method: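 Cytotoxicity counter-readout: after 15.5 hr compound treatment at 37C, live-cell protease activity in ATAD5-luciferase HEK293T cells measured by CellTiter-Fluor fluorescence, 30 min development at 37C.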

[5] = qHTS assay for small molecule disruptors of the mitochondrial membrane potential - cell viability (AID 720634; calls by dose curve; also: nearly all actives have a fitted effect of over 20% in size; also: potency is read from the fitted curve at half-maximal effect)
Summary of the method: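 Cytotoxicity was quantified from ATP content by CellTiter-Glo luminescence in the same wells as the MMP dye read-out. HepG2 (2,000 cells/well) were plated overnight and exposed to compounds for 1 hr at 37 C.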

[6] = qHTS assay to test for compound auto fluorescence at 590 nm (red) in HepG2 cells (AID 720674)
Summary of the method: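 HepG2 cells, 2,000 per well in MEM with 10% FBS, attached overnight at 37 C, then got 23 nL compound or DMSO. After 1 hr at 37 C, 5% CO2, red fluorescence was read at 540/590 nm against Rose Bengal sodium as reference.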

[7] = qHTS assay to test for compound auto fluorescence at 535 nm (green) in HepG2 cells (AID 720675)
[8] = qHTS assay to test for compound auto fluorescence at 460 nm (blue) in HEK293 cells (AID 720678)
Summary of the method: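 HEK293, 2,000 cells/well, 10% dialyzed FBS; attach 4-5 hr 37C; pin compound or DMSO; o/n 37C/5% CO2; fluorescence 405/460 nm; triamterene-equivalent units.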

[9] = qHTS assay to test for compound auto fluorescence at 590 nm (red) in HEK293 cells (AID 720679)
Summary of the method: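 Intensity at 540nm excitation and 590nm emission is reported as Rose Bengal sodium-equivalent autofluorescence. Measurements followed overnight exposure (37C, 5% CO2) of HEK293 cells, 2,000 per well, to 23 nL compound.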

[10] = qHTS assay for small molecule disruptors of the mitochondrial membrane potential (AID 720635)
Summary of the method: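 HepG2 cells exposed to compound 1 hr at 37C, then Mito-MPS dye 30 min. Ratio read of aggregate (540/590 nm) versus monomer (490/535 nm) fluorescence.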

Compound	Potency [1]	Potency [2]	Potency [3]	Potency [4]	Potency [5]	outcome [6]	outcome [7]	Potency [8]	outcome [9]	Potency [10]	fluorescence, relative to Rose Bengal [6]	fluorescence, % of fluorescein control [7]	fluorescence, % of triamterene [8]	fluorescence, % of fluorescent control [9]
CCCCCOC(=O)Nc1nc(=O)n([C@@H]2O[C@H](C)[C@@H](O)[C@H]2O)cc1F	inactive	inactive	inactive	inactive	inactive	inactive	inactive	inactive	inactive					
CC(=O)OC(C)(C)C	inactive	inactive	inactive	inactive	inactive	inactive	inactive	inactive	inactive					
COc1cccc(OC)c1	inactive	inactive	inactive	inactive	inactive	inactive	inactive	inactive	inactive					
Nc1nc(F)nc2c1ncn2[C@@H]1O[C@H](CO)[C@@H](O)[C@@H]1O	13.3 µM (active) and 8.41 µM (active)	inactive	inactive	inactive	inactive	inactive	inactive	inactive	inactive	inactive				
O=C(O)CCNC(=O)c1ccc(N=Nc2ccc(O)c(C(=O)O)c2)cc1	inactive	inactive	inactive	inactive	inactive	inactive	inactive	inactive						
CCCCCCC(CCCCCCCCCCC(=O)OCC(COC(C)=O)OC(C)=O)OC(C)=O (stereo not drawn)	inactive	inactive	inactive	inactive	inactive	inactive	inactive	inactive	inactive	inactive				
C=CCSCC1Nc2cc(Cl)c(S(N)(=O)=O)cc2S(=O)(=O)N1 (stereo not drawn)	inactive	inactive	inactive	inactive	inactive	inactive	inactive		inactive	inactive				
CCCC(C)CO (stereo not drawn)	inactive	inactive	inactive	inactive	inactive	inactive	inactive	inactive						
CCO[Si](C)(OCC)OCC	inactive	inactive	inactive	inactive	inactive	inactive	inactive		inactive	inactive				
CC(O)CN(CCCN(C)C)CCCN(C)C (stereo not drawn)	inactive	inactive	inactive	inactive	inactive	inactive	inactive	inactive	inactive	inactive				
CCCCc1ccc2cccc(S(=O)(=O)O)c2c1	inactive	inactive	inactive	inactive	inactive	inactive	inactive	inactive	inactive					
CC(C=O)Cc1ccc(C(C)C)cc1 (stereo not drawn)	inactive	inactive	inactive	inactive	inactive	inactive	inactive	inactive	inactive					
CCOC(=O)[C@H](CCc1ccccc1)N[C@@H](C)C(=O)N1CCC[C@H]1C(=O)O	inactive	inactive	inactive	inactive	inactive	inactive	inactive	inactive	inactive	inactive				
Cc1cc(C)c(NC(=O)CN(CC(=O)O)CC(=O)O)c(C)c1Br	inactive	inactive	inactive	inactive	inactive	inactive	inactive		inactive	inactive				
Cc1ncc(CSSCc2cnc(C)c(O)c2CO)c(CO)c1O	inactive	inactive	inactive	inactive	inactive	inactive	inactive	inactive	inactive					
CCCCc1ccc(N)cc1	inactive	inactive	inactive	inactive	inactive	inactive	inactive	inactive	inactive					
COC(=O)CCCC(=O)O	inactive	inactive	inactive	inactive	inactive	inactive	inactive	inactive	inactive					
NS(=O)(=O)c1cc2c(cc1C(F)(F)F)NC(Cc1ccccc1)NS2(=O)=O (stereo not drawn)	inactive	inactive	inactive	inactive	inactive						0.0251% [at 18.6 µM]	-0.0381% [at 18.6 µM]	0.0799% [at 18.6 µM]	0.307% [at 18.6 µM]
CCCCCCCCCCC1CO1 (stereo not drawn)	inactive	inactive	inactive	inactive	inactive	inactive	inactive	inactive	inactive					
O=C(O)/C=C/c1ccc(/C=C/C(=O)O)cc1	inactive	inactive	inactive	inactive	inactive	inactive	inactive		inactive	inactive				
CN(C)CCOC(c1ccc(Cl)cc1)c1ccccn1 (stereo not drawn)	inactive	inactive	inactive	inactive	5.31 µM (active)	inactive	inactive	inactive						
N#CC1(O)CCCCC1	inactive	inactive	inactive	inactive	inactive	inactive	inactive							
COC(=O)CCCCCCCCC(=O)OC	inactive	inactive	inactive	inactive	inactive	inactive	inactive							
O=C1C(CCS(=O)c2ccccc2)C(=O)N(c2ccccc2)N1c1ccccc1 (stereo not drawn)	inactive	inactive	inactive	inactive	inactive					inactive	-0.0311% [at 18.6 µM]	-0.114% [at 18.6 µM]		0.179% [at 18.6 µM]
